Data reported in PubChem BioAssay (NCI).
About 83,000 compounds went through this panel and 20% of them were active in at least one assay; those are over-represented in the sample as a whole.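 Results are percent growth after 48 hours of single-concentration exposure. 100 means growth as in untreated cells, lower positive values show inhibition; negative values down to -100 show cell death.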 Active and inactive are the calls of the source. The calls were made as follows: active = growth percent below 10; inactive = the rest.

How the values were obtained:
Test in all cases: NCI-60 one-dose screen, 48 h (100 = growth as untreated, 0 = no growth, -100 = all killed)
Conditions in all cases: 10 µM unless noted
NCI-H23 lung = test system: NCI-H23 lung
NCI-H226 lung = test system: NCI-H226 lung
NCI-H322M lung = test system: NCI-H322M lung
HOP-62 NSCLC = test system: HOP-62 NSCLC
NCI-H460 lung = test system: NCI-H460 lung
HOP-92 NSCLC = test system: HOP-92 NSCLC
NCI-H522 lung = test system: NCI-H522 lung
A549/ATCC NSCLC = test system: A549/ATCC NSCLC
786-0 renal = test system: 786-0 renal
COLO 205 colon = test system: COLO 205 colon
DU-145 prostate = test system: DU-145 prostate
K-562 leukemia = test system: K-562 leukemia
MALME-3M melanoma = test system: MALME-3M melanoma
MDA-MB-231 breast = test system: MDA-MB-231 breast
RXF 393 renal = test system: RXF 393 renal
SF-268 CNS = test system: SF-268 CNS
SF-295 CNS = test system: SF-295 CNS
SF-539 CNS = test system: SF-539 CNS
UACC-257 melanoma = test system: UACC-257 melanoma
M14 melanoma = test system: M14 melanoma

Measured: growth

Cn1cc(-c2ccc3nc(-c4ccc(CC(=O)ONc5cc(C(C)(C)C)on5)cc4)cnc3c2)cn1
inactive: NCI-H23 lung 43.7% | NCI-H226 lung 43.2% | NCI-H322M lung 22.8% | HOP-62 NSCLC 37.1% | NCI-H460 lung 25.2% | HOP-92 NSCLC 30.3% | NCI-H522 lung 39.4% | A549/ATCC NSCLC 31.1% | 786-0 renal 23.1% | COLO 205 colon 51.3% | DU-145 prostate 35.1% | K-562 leukemia 10.3% | MALME-3M melanoma 22.4% | MDA-MB-231 breast 39.1% | RXF 393 renal 28.8% | SF-268 CNS 33.5% | SF-295 CNS 38.1% | SF-539 CNS 17% | UACC-257 melanoma 39.8% | M14 melanoma 18.7%

CCCC/C(CC)=N\NS(=O)(=O)c1ccc([N+](=O)[O-])cc1
inactive: NCI-H23 lung 95.9% | NCI-H226 lung 93.4% | NCI-H322M lung 109% | HOP-62 NSCLC 96.7% | NCI-H460 lung 105% | HOP-92 NSCLC 91.6% | NCI-H522 lung 90.9% | A549/ATCC NSCLC 89.1% | 786-0 renal 103% | DU-145 prostate 97.2% | K-562 leukemia 95% | MALME-3M melanoma 101% | MDA-MB-231 breast 96.2% | RXF 393 renal 110% | SF-268 CNS 100% | SF-295 CNS 108% | SF-539 CNS 101% | UACC-257 melanoma 88.7% | M14 melanoma 101%

CCCCNC(=O)Oc1ccc(/C(=C(/C)Cc2ccc(OC)cc2)c2ccc(OCCN3CCCC3)cc2)cc1
active: K-562 leukemia -27.8% | M14 melanoma -64.6%
inactive: NCI-H23 lung 85.9% | NCI-H226 lung 94.7% | NCI-H322M lung 81.6% | HOP-62 NSCLC 79.1% | NCI-H460 lung 17.7% | HOP-92 NSCLC 49% | NCI-H522 lung 55.5% | A549/ATCC NSCLC 48.7% | 786-0 renal 59.8% | DU-145 prostate 80.1% | MALME-3M melanoma 58.8% | MDA-MB-231 breast 69% | RXF 393 renal 57% | SF-268 CNS 71.8% | SF-295 CNS 69.7% | SF-539 CNS 86.1% | UACC-257 melanoma 43.1%

CN(C)c1ccc(-c2c(C#N)c(N)nn2C(=O)c2ccc(NC(=O)c3ccccn3)cc2)cc1
inactive: NCI-H23 lung 96.5% | NCI-H226 lung 98.2% | NCI-H322M lung 96.7% | HOP-62 NSCLC 94.3% | NCI-H460 lung 94.2% | HOP-92 NSCLC 94.9% | NCI-H522 lung 91.4% | A549/ATCC NSCLC 96.1% | 786-0 renal 96% | DU-145 prostate 102% | K-562 leukemia 66.9% | MALME-3M melanoma 110% | MDA-MB-231 breast 108% | RXF 393 renal 117% | SF-268 CNS 94.1% | SF-295 CNS 99% | SF-539 CNS 92% | UACC-257 melanoma 112% | M14 melanoma 84.1%

O=C(Nc1cccc(-c2ccc(Cl)c(C(F)(F)F)c2)c1)C1CCN(Cc2cccc3cccnc23)CC1
inactive: NCI-H23 lung 48.2% | NCI-H226 lung 45.9% | NCI-H322M lung 35.5% | HOP-62 NSCLC 62.3% | HOP-92 NSCLC 30.2% | 786-0 renal 31.9% | DU-145 prostate 10.8% | SF-268 CNS 40.1% | UACC-257 melanoma 19.8%
active: NCI-H460 lung -87.2% | NCI-H522 lung -53% | A549/ATCC NSCLC -30.8% | K-562 leukemia -6.99% | MALME-3M melanoma -75.6% | MDA-MB-231 breast -24.1% | RXF 393 renal 8.93% | SF-295 CNS -43.9% | SF-539 CNS -88.7% | M14 melanoma -68.5%

COc1cc2oc(-c3cccc(NC(=O)c4ccccc4)c3)cc(=O)c2c(OC)c1OC
inactive: NCI-H23 lung 72.9% | NCI-H226 lung 81.4% | NCI-H322M lung 83.8% | HOP-62 NSCLC 78.4% | NCI-H460 lung 78.7% | HOP-92 NSCLC 47.6% | NCI-H522 lung 49.3% | A549/ATCC NSCLC 68.9% | 786-0 renal 78.1% | DU-145 prostate 85.5% | K-562 leukemia 43.1% | MALME-3M melanoma 86.8% | MDA-MB-231 breast 74.7% | RXF 393 renal 74.4% | SF-268 CNS 72.3% | SF-295 CNS 77.8% | SF-539 CNS 67.8% | UACC-257 melanoma 99.7% | M14 melanoma 75.3%

CC(C)C1=NOC(=O)C1=Cc1cn(-c2ccccc2)nc1-c1ccc(F)cc1
inactive: NCI-H23 lung 95.6% | NCI-H226 lung 93.7% | NCI-H322M lung 94.9% | HOP-62 NSCLC 90.1% | NCI-H460 lung 76.8% | HOP-92 NSCLC 89.8% | NCI-H522 lung 66.5% | A549/ATCC NSCLC 81.4% | 786-0 renal 77.4% | DU-145 prostate 74% | K-562 leukemia 29.2% | MALME-3M melanoma 90.8% | MDA-MB-231 breast 98.1% | RXF 393 renal 82.2% | SF-268 CNS 91.2% | SF-295 CNS 95.5% | SF-539 CNS 89.6% | UACC-257 melanoma 91% | M14 melanoma 67.4%
